High-throughput results from PubChem.
CYP2C19 activ: cytochrome P450 2C19 (human) activation; P33261; recombinant CYP2C19, luciferin-H EGE luminescence; stronger effect = higher value; 0 = fully inhibited enzyme, 1 = untreated enzyme; activation factor at 5 µM; 96,000 tested, under 10 active;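 active = activation factor of at least 2 at 5 µM in the primary screen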
CYP2C9 inh: inhibitors of human CYP2C9; CYP2C9 Supersomes, luciferin-H conversion, luminescence; inhibition, % at 5 µM; 96,000 tested, 20% active; AID 777;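 active = blocking of liver enzyme CYP2C9 beyond about 50% at 5 µM, limit read from the data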
Target sequence (P11712 whole entry, looked up): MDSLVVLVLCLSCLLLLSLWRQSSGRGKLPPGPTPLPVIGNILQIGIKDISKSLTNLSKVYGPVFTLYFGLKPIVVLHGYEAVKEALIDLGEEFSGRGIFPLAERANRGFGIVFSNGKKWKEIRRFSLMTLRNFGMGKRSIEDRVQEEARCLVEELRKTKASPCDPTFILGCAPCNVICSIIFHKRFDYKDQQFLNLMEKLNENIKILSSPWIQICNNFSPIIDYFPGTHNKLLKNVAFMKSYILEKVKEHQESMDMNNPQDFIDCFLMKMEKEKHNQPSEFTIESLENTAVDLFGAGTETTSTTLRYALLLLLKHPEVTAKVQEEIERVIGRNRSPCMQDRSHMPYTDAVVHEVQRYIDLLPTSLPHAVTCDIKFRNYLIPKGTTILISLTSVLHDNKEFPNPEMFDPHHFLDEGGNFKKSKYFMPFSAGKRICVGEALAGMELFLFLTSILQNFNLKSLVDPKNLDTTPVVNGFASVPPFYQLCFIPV
CYP2C19 inhib: inhibitors of human CYP2C19. P33261. CYP2C19 Supersomes, luciferin-H EGE luminescence, 30 min. inhibition, % at 5 µM. 96,000 tested, 21% active;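 active = CYP2C19 inhibition above a set limit at 5 µM in the primary screen, cut at about 50% in these data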
CYP2C9 activ: CYP2C9 (human) activation; P11712; recombinant CYP2C9, luciferin-H conversion, luminescence; stronger effect = higher value; factor 1 = untreated enzyme, 0 = blocked; activation factor at 5 µM; 96,000 tested, 1.4% active;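 active = activation factor of 2 or more for CYP2C9 at a 5 µM dose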
Hits are given with their value. A selection: hits, their analogues and other compounds. The true share with any hit is near 31%.

`Nc1cc(=O)[nH]c(SCC(=O)Nc2ccc(Br)cc2)n1` gave CYP2C19 activ inactive, CYP2C9 inh inactive, CYP2C19 inhib inactive and CYP2C9 activ inactive.
Screening CCOC(=O)N1CCC(Nc2nc3ccccc3nc2NS(=O)(=O)c2ccc(Cl)cc2)CC1 returned CYP2C19 activ inactive, CYP2C9 inh 95, CYP2C19 inhib inactive and CYP2C9 activ inactive.
`O=C(CNC(=O)OCc1ccccc1)NCC(=O)N1CCCC1C(=O)OCc1ccccc1` (configuration not stated) gave CYP2C19 activ inactive, CYP2C9 inh inactive, CYP2C19 inhib inactive and CYP2C9 activ inactive.
`N#Cc1cc(S(=O)(=O)c2ccccc2)c(N)[nH]c1=O` gave CYP2C19 activ inactive, CYP2C9 inh inactive, CYP2C19 inhib inactive and CYP2C9 activ inactive.
For CC1=NN(C(=O)c2ccc(Cn3nc(C)cc3C)o2)C(O)(C(F)(F)F)C1 (configuration not stated) the results were CYP2C19 activ inactive, CYP2C9 inh inactive, CYP2C19 inhib inactive and CYP2C9 activ inactive.
For S=c1[nH]nc(Cc2c[nH]c3ccccc23)o1 the results were CYP2C19 activ inactive, CYP2C9 inh inactive, CYP2C19 inhib inactive and CYP2C9 activ inactive.
For CCOCCCNC(=S)NNC(=O)CCn1nc(C)c(Br)c1C the results were CYP2C19 activ inactive, CYP2C9 inh inactive, CYP2C19 inhib inactive and CYP2C9 activ inactive.
Screening COCCn1c(C)cc(C(=O)CSc2nc3ccccc3c(=O)[nH]2)c1C returned CYP2C19 activ inactive, CYP2C9 inh inactive, CYP2C19 inhib inactive and CYP2C9 activ inactive.
`CCc1ccc(NC(=O)N(CCCN2CCOCC2)Cc2cccs2)cc1` gave CYP2C19 activ inactive, CYP2C9 inh 59, CYP2C19 inhib inactive and CYP2C9 activ inactive.
Screening CC(C)(C)C(=O)[C@H]1[C@H](c2ccccc2)[C@@]2(N=C(c3ccccc3)OC2=O)C2c3ccccc3C=NN21 (some centres not stated) returned CYP2C19 activ inactive, CYP2C9 inh inactive, CYP2C19 inhib 52.9 and CYP2C9 activ inactive.
For COc1cccc(C2=NOC(C(=O)Nc3cc(C)nn3-c3ccccc3)C2)c1OC (configuration not stated) the results were CYP2C19 activ inactive, CYP2C9 inh inactive, CYP2C19 inhib inactive and CYP2C9 activ inactive.
`CCCOC(=O)CSC1=C(C#N)C(c2ccccc2OC)C(C#N)C(=O)N1` (configuration not stated) gave CYP2C19 activ inactive, CYP2C9 inh inactive, CYP2C19 inhib inactive and CYP2C9 activ inactive.
`CCN(CC)c1ccc(NC(=O)COC(=O)c2ccc3ccccc3n2)cc1` gave CYP2C19 activ inactive, CYP2C9 inh inactive, CYP2C19 inhib inactive and CYP2C9 activ inactive.
CCn1cc(C(=O)N2CCc3ccccc32)c(=O)c2cc(S(=O)(=O)N3CCCCCC3)ccc21 was read as CYP2C19 activ inactive, CYP2C9 inh 66.8, CYP2C19 inhib inactive and CYP2C9 activ inactive.
Screening CNC(=O)C(C)NS(=O)(=O)c1ccc(F)cc1 (configuration not stated) returned CYP2C19 activ inactive, CYP2C9 inh inactive, CYP2C19 inhib 81 and CYP2C9 activ inactive.
Screening O=C(N/N=C/c1c[nH]c2ccc(Br)cc12)c1ccn(Cc2ccc(Cl)cc2Cl)n1 returned CYP2C19 activ inactive, CYP2C9 inh inactive, CYP2C19 inhib inactive and CYP2C9 activ inactive.
CCCCCc1c(C)nc(NCc2ccccc2)[nH]c1=O was read as CYP2C19 activ inactive, CYP2C9 inh inactive, CYP2C19 inhib inactive and CYP2C9 activ inactive.
`COc1ccc(OC)c(Nc2nc(-c3sc(C)nc3C)cs2)c1` gave CYP2C19 activ inactive, CYP2C9 inh 80, CYP2C19 inhib 85 and CYP2C9 activ inactive.
For CC(=O)N1C(=O)C2(C(C#N)=C(N)Oc3n[nH]c(-c4ccccn4)c32)c2ccccc21 (configuration not stated) the results were CYP2C19 activ inactive, CYP2C9 inh inactive, CYP2C19 inhib inactive and CYP2C9 activ inactive.
`Cc1ccc(CNC(=O)c2cc3c(-c4ccc(Cl)cc4)nn(C)c3s2)o1` gave CYP2C19 activ inactive, CYP2C9 inh 63.1, CYP2C19 inhib inactive and CYP2C9 activ inactive.
Screening C1=CC2CC1CC2CN1CCN(Cc2ccccc2)CC1 (configuration not stated) returned CYP2C19 activ inactive, CYP2C9 inh inactive, CYP2C19 inhib 53 and CYP2C9 activ inactive.
For COc1nc(OC)nc(N2CCC(C(=O)NCc3cccs3)CC2)n1 the results were CYP2C19 activ inactive, CYP2C9 inh inactive, CYP2C19 inhib inactive and CYP2C9 activ inactive.
For COc1ccc(OCC(=O)Nc2nc3ccccc3[nH]2)cc1 the results were CYP2C19 activ inactive, CYP2C9 inh inactive, CYP2C19 inhib inactive and CYP2C9 activ inactive.
For CCCCOc1ccc(-c2nnn(CC(=O)NCc3ccco3)n2)cc1 the results were CYP2C19 activ inactive, CYP2C9 inh inactive, CYP2C19 inhib inactive and CYP2C9 activ inactive.
`O=c1[nH][nH]c(C(F)(F)F)c1C=Nc1ccccc1Cl` gave CYP2C19 activ inactive, CYP2C9 inh inactive, CYP2C19 inhib inactive and CYP2C9 activ inactive.
`CCOC(=O)c1c(NC(=O)CSc2nnc(CNc3ccc(F)cc3)o2)sc(C)c1C` gave CYP2C19 activ inactive, CYP2C9 inh 63, CYP2C19 inhib inactive and CYP2C9 activ inactive.
Screening COc1ccc(-c2c(C)nn3c(N4CCN(Cc5ccccc5)CC4)cc(C)nc23)cc1OC returned CYP2C19 activ inactive, CYP2C9 inh 84.9, CYP2C19 inhib 67.8 and CYP2C9 activ inactive.
CC1(C(=O)O)CC(C)(C(=O)O)CC(C)(C(=O)O)C1 (configuration not stated) was read as CYP2C19 activ inactive, CYP2C9 inh inactive, CYP2C19 inhib inactive and CYP2C9 activ inactive.
For Cc1ccc(-c2ccc(/C=N/N3C(=O)C4C5C=CC(CC5)C4C3=O)o2)c([N+](=O)[O-])c1 (configuration not stated) the results were CYP2C19 activ inactive, CYP2C9 inh 70, CYP2C19 inhib inactive and CYP2C9 activ inactive.
Screening O=C(c1ccccc1)c1cc(-c2ccccc2)on1 returned CYP2C19 activ inactive, CYP2C9 inh inactive, CYP2C19 inhib 51 and CYP2C9 activ inactive.
For COc1ccc(Nc2ncccc2C(=O)O)cc1 the results were CYP2C19 activ inactive, CYP2C9 inh inactive, CYP2C19 inhib inactive and CYP2C9 activ inactive.
For CC1(C)CC(=O)C/C(=N/NC(=O)CCCOc2ccc(Cl)cc2Cl)C1 the results were CYP2C19 activ inactive, CYP2C9 inh inactive, CYP2C19 inhib inactive and CYP2C9 activ inactive.
O=C(CCc1ccccc1)Nc1ccccc1F was read as CYP2C19 activ inactive, CYP2C9 inh inactive, CYP2C19 inhib 76.4 and CYP2C9 activ inactive.
`COc1cc(NC(=O)Cn2ncc3c2-c2ccccc2OC3)cc(OC)c1OC` gave CYP2C19 activ inactive, CYP2C9 inh inactive, CYP2C19 inhib 55 and CYP2C9 activ inactive.
For O=C(OCc1ccc2c(c1)OCO2)c1cccc(S(=O)(=O)N2CCCCC2)c1 the results were CYP2C19 activ inactive, CYP2C9 inh 99.3, CYP2C19 inhib 92.5 and CYP2C9 activ inactive.
COc1ccc(N(Cc2ccccc2)C(=O)c2ccccc2[N+](=O)[O-])cc1 was read as CYP2C19 activ inactive, CYP2C9 inh inactive, CYP2C19 inhib 60.8 and CYP2C9 activ inactive.
O=C(CSc1n[nH]c(-c2cccs2)n1)NCc1cccs1 was read as CYP2C19 activ inactive, CYP2C9 inh inactive, CYP2C19 inhib 69 and CYP2C9 activ inactive.
